KCNQ2 pot – potentiators of rat KCNQ2 potassium channel | Potassium voltage-gated channel subfamily KQT member 2 (Rattus norvegicus), O88943 | CHO-K1 KCNQ2, FluxOR thallium flux fluorescence; active compounds read high | B-score at 10 µM | actives 0.54% (n = 310,000) | AID 2239, 2010;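 active = fluorescence ratio B-score at least 3 SD of library B-scores, with initial fluorescence B-score within 3 of them, cut at about 5.3 in these data; same plate scores as AID 2156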;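 note: B-score of peak minus minimum over baseline fluorescence ratio after K+ and Tl+ stimulus; positive B-score means potentiation of KCNQ2 with more thallium influx and brighter signal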
Target sequence (O88943 whole entry, looked up): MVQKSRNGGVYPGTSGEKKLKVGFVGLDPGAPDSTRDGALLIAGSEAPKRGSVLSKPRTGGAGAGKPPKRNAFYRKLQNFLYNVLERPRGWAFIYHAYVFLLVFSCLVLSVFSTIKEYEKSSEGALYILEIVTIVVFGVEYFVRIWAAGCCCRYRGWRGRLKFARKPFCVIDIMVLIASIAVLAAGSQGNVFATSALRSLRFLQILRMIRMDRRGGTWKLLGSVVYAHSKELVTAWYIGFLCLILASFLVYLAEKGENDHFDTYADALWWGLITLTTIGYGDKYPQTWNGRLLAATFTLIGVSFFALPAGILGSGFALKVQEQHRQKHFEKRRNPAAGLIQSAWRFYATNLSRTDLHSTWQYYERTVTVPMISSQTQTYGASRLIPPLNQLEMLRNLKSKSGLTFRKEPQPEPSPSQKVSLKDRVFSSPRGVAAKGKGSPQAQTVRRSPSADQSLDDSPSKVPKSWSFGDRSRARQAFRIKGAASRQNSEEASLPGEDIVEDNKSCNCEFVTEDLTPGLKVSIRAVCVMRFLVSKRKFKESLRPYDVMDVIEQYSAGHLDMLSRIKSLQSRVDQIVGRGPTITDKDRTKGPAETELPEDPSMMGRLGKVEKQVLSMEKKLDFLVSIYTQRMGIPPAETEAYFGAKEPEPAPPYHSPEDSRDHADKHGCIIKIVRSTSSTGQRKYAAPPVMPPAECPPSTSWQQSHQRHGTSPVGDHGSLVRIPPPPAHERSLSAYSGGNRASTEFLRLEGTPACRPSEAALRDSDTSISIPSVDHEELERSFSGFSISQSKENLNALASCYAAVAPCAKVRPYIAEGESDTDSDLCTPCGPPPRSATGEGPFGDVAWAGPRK
KCNQ2 inh – rat KCNQ2 potassium channel inhibitors, primary screen, cell-based, CHO-K1, FluxOR thallium flux, B-score; Potassium voltage-gated channel subfamily KQT member 2 (Rattus norvegicus), O88943; 20 min; active compounds read low; B-score at 10 µM; actives 1.1% (n = 310,000); AID 2156, 2009;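 active = fluorescence ratio B-score at most minus 3 library SDs, with starting brightness B-score within 2 library SDs, cut at about -5.5 in these data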
Each line names hits and unclear results; the compound was inactive in the other large screens. The list is not random: actives were taken first. Their share in the collection is about 1.6%.

CN(C)/N=C/C=C1\CCC/C(=C\c2ccc(F)c(F)c2)C1=O	KCNQ2 inh -7.09
C=CCn1c(SCC)nc2sc3c(c2c1=O)CCc1ccccc1-3	none (no result: KCNQ2 pot)
COc1ccc(NC(=O)c2nn(C)c3c2CS(=O)(=O)c2ccccc2-3)cc1	none (no result: KCNQ2 pot)
CC(C)(C)c1ccc(OCCCCCCN2CCNCC2)cc1	none (no result: KCNQ2 pot)
Cc1onc(-c2ccccc2)c1C(=O)N/N=C/c1cn(C)c2ccccc12	KCNQ2 inh -6.39
COc1ccc(CCNC(=O)CSc2ccccn2)cc1OC	none
CC1(C)CC(=O)C(=Cc2cn(CCC#N)nc2-c2ccc(Cl)cc2)C(=O)C1	none
N#CC1=C(N)NC(SCC(=O)c2ccc(Br)cc2)=C(C#N)C12CCCCC2	KCNQ2 inh -6.6
Cc1cccc(C(=O)c2cnc3ccccc3c2-c2ccccc2)c1	KCNQ2 inh -6.38
CN(CC(=O)NC(c1ccccc1)c1ccccc1)Cc1nc2ccccc2c(=O)[nH]1	KCNQ2 inh -6.64
CCN1CCN(CCC(=O)Nc2cc(OC)cc(OC)c2)CC1	none (no result: KCNQ2 pot)
O=C(COC(=O)c1cccc(Br)c1)NCCNC(=O)COC(=O)c1cccc(Br)c1	none (no result: KCNQ2 pot)
CCOCCCNC(C(=O)Nc1ccc(OC)c(Cl)c1)c1ccccc1 (stereo not drawn)	none (no result: KCNQ2 pot)
COC(=O)C(Cc1ccc(O)cc1)NC(=O)NC12CC3CC(CC(C3)C1)C2 (stereo not drawn)	none (no result: KCNQ2 pot)
COc1ccc(OCC(=O)N2CCN(c3nnc(-c4ccc(C)cc4)c4ccccc34)CC2)cc1	none (no result: KCNQ2 pot)
CC(C)/C(=N/Nc1ccccc1[N+](=O)[O-])c1ccccc1	KCNQ2 inh -6.38
CCC1CN(C(=O)N2CCC(C(=O)NCc3cccc(OC)c3OC)CC2)c2cc(C)ccc2O1 (stereo not drawn)	none
O=C(CSc1ccccc1)NNC(=O)c1ccccc1O	none (no result: KCNQ2 pot)
CCc1cc(=O)oc2cc(OC(C)C(=O)NCC3CCC(C(=O)O)CC3)c(Cl)cc12 (stereo not drawn)	none
O=C(O)CN1CCCC1=Nc1ccccc1	none (no result: KCNQ2 pot)
Cc1ccccc1NC(=O)CSc1nc2ccccc2c(=O)n1C	none
COc1ccccc1-c1cc(C(=O)N2CCCc3ccccc32)no1	KCNQ2 inh -6.03
O=C(COc1cc2oc(=O)c3c(c2cc1Cl)CCCC3)NCC1CCC(C(=O)O)CC1 (stereo not drawn)	none
COc1cccc(CN(C)C(=O)c2cc(-c3ccc(F)cc3)nc3ccccc23)c1	none (no result: KCNQ2 pot)
Cc1nc2c(oc3ccc(Cl)cc32)c(=O)[nH]1	none (no result: KCNQ2 pot)
Cc1ccc(O)c(C(=O)c2cc(C(=O)NCCc3ccccc3)c(=O)n(CCc3ccccc3)c2)c1	KCNQ2 inh -7.1
CCn1c(SCc2cccc(C)c2)nnc1-c1ccc(C)cc1	KCNQ2 inh -5.98
Cc1ccc(C)c(N2CCN(C(=O)c3ccc(CS(=O)(=O)c4ccccc4C)o3)CC2)c1	KCNQ2 inh -6.5
CCOc1ccc(OCC)c(NC(=O)CN2CCN(c3cccc(C)c3)CC2)c1	none
Clc1ccc(COc2cccc(CNCc3ccncc3)c2)cc1	none (no result: KCNQ2 pot)
Cc1ccc(NC(=O)CC(N)=S)cc1	none (no result: KCNQ2 pot)
COc1ccc(NC(=O)COc2coc(CN3c4ccccc4CC3C)cc2=O)cc1 (stereo not drawn)	none
O=C(COc1ccc(Br)cc1)N1CCc2ccccc2C1	KCNQ2 inh -6.5
CC(=O)Nc1ccc(NC(=O)c2ccc3c(c2)CCN3S(C)(=O)=O)cc1	none (no result: KCNQ2 pot)
CC(Sc1nnc2ccccn12)C(=O)NCc1ccc2c(c1)OCO2 (stereo not drawn)	none (no result: KCNQ2 pot)
O=C(c1cnc(N2CCN(c3ccccn3)CC2)c2ccccc12)N1CCN(c2cccc(Cl)c2)CC1	KCNQ2 inh -7.93
CCOC(=O)CSc1nc2ccccc2c(=O)n1C1CCCC1	KCNQ2 inh -5.8
CCOc1cc(N(CC)CC)ccc1/C=C(/C#N)c1nc2ccccc2[nH]1	KCNQ2 inh -8.4
COc1ccccc1NC(=O)Nc1nnc(CC(=O)Nc2ccccc2C)s1	none
COc1cc(NC(=O)C(=O)NNC(=O)C2CCCCC2)c(OC)cc1Cl	KCNQ2 pot 9.8
COc1ccc(C(OCC(O)CN(C)C2CCCCC2)c2ccc(OC)cc2)cc1 (stereo not drawn)	none (no result: KCNQ2 pot)
COc1ccc(/C=C/C(=O)N(CC(C)C)CC(C)C)cc1Br	KCNQ2 inh -5.91
Cc1nn(C(C)(C)C)c(OC(=O)c2ccc(Br)o2)c1Sc1ccccc1	none (no result: KCNQ2 pot)
O=C(O)c1c2c(nc3ccccc13)/C(=C/c1ccccc1[N+](=O)[O-])CCC2	none (no result: KCNQ2 pot)
COC(=O)c1c(-c2ccc(C)cc2)csc1NC(=O)Cc1ccc(OC)c(OC)c1	KCNQ2 inh -6.8
Fc1ccc(Nc2ncnc3sccc23)cc1	none
Cc1ccc(N2C(=O)N(CC(=O)Nc3ccc(C)cc3Cl)C(=O)C2C)cc1 (stereo not drawn)	none
O=C(N/N=C/c1ccc(-c2ccc(Br)cc2)o1)c1ccc2c(c1)OCO2	none (no result: KCNQ2 pot)
Cc1nc2ccccc2c(=O)n1-c1cccc(NC(=O)c2cccs2)c1	none
Cc1cc(OCC(=O)N2CCc3ccccc3C2)c2c(-c3ccccc3)cc(=O)oc2c1	KCNQ2 inh -7.5
Cc1ccc(C)c(CSC2=NCCN2S(=O)(=O)c2ccccc2)c1	KCNQ2 inh -6.27
CCOC(=O)N1CCC(N(CCN(C)C)C(=S)Nc2ccc(Oc3ccccc3)cc2)CC1	none
O=C(CSc1ccccc1)Nc1ccc2c(c1)C(=O)NC2=O	none
CCN(CC)c1ccc(NC(=O)COC(=O)COc2ccccc2[N+](=O)[O-])cc1	none
Cc1cc(OC(=O)c2cccc(Br)c2)c([N+](=O)[O-])c(=O)[nH]1	none
CN(CC(=O)Nc1ccccc1Sc1ccccc1)Cc1nc2ccccc2c(=O)[nH]1	none (no result: KCNQ2 pot)
COc1ccc(S(=O)(=O)N2CCCC2=O)cc1N(C)S(C)(=O)=O	none
Cc1nn(C(C)(C)C)c(OC(=O)c2ccc3c(c2)OCO3)c1Sc1ccccc1	none (no result: KCNQ2 pot)
Oc1c(CN2CCCCC2)cc(Br)c2cccnc12	KCNQ2 pot 8.37
CCN1/C(=C/C=C/C=C/c2sc3ccccc3[n+]2CC)Sc2ccccc21	KCNQ2 inh -21.1
CCOc1cc(CNCCCN2CCOCC2)cc(Br)c1OCc1ccccc1Cl	KCNQ2 inh -5.92
CCOC(=O)C1=C(c2ccccc2)NC(=O)NC1c1cc(Cl)c(O)c(OC)c1 (stereo not drawn)	none (no result: KCNQ2 pot)
O=C(COC(=O)c1ccccc1C(=O)OCC(=O)NCCc1c[nH]c2ccccc12)NCCc1c[nH]c2ccccc12	none (no result: KCNQ2 pot)
Cc1ccc(NC(=O)CCS(=O)(=O)c2cc3[nH]c(=O)c(=O)[nH]c3cc2C)cc1	none (no result: KCNQ2 pot)
O=C(Nc1ccnn1C1CCN(Cc2ccc(C#CCCO)cc2)CC1)c1cccc(F)c1	none
COc1ccc([N+](=O)[O-])cc1NC1CCN(C(=O)c2cccs2)CC1	none (no result: KCNQ2 pot)
COc1cccc(-c2nc(N3CCCCC3C)c3ccccc3n2)c1O (stereo not drawn)	KCNQ2 inh -6.8
S=c1[nH]nc(-c2ccncc2)n1/N=C/c1cn(-c2ccccc2)nc1-c1ccccc1	none (no result: KCNQ2 pot)
CCOC(=O)CNc1c(-c2ccc(O)cc2)nc2ccc(Cl)cn12	KCNQ2 inh -5.7
CNC(=O)CSc1nc2ccccc2c(=O)n1C1CCCCC1	none (no result: KCNQ2 pot)
CCN(CC(=O)NCc1ccc(F)cc1)C(=O)CN1CCN(c2ccc(OC)cc2)CC1	none
Clc1ccc(CSc2nncn2-c2ccccn2)cc1	none
Oc1ccc(C=Nc2ccc(N3CCOCC3)cc2)c(O)c1	none (no result: KCNQ2 pot)
Cn1c(C(=O)NCCc2c[nH]c3ccccc23)cc2sccc21	none (no result: KCNQ2 pot)
Cc1cccc(C)c1NC(=O)CN(C)C(=O)c1ccccc1C(=O)N(C)Cc1ccccc1	KCNQ2 inh -6.6

Source: PubChem BioAssay
